Among the data in PubChem BioAssay AID1578 (Sanford-Burnham Center for Chemical Genomics, 2009) are inhibition values, retold here.

The structures appear in SMILES notation. About 3,000 (1%) of roughly 290,000 compounds were called active. This excerpt belongs to a sample that is enriched for actives. Values without a mark were called inactive. Rule as the data show it: active = inhibition mostly above about 36% (no sharp cut-off); inactive = mostly below about 34%.

Broadly, the inhibition is the relative decrease from the control value, in per cent.

The nature of this test: inhibition of NOD1-driven NF-kB reporter – cell-based, luminescence, uHTS, primary screen (AID 1578).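 Also: HEK-293T reporter cells stimulated with the NOD1 agonist gamma-tri-DAP.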 Conditions: NOD1-driven NF-kB luciferase reporter cells, at 4 µM, stronger effect = higher value. (In general: A reporter such as luciferase makes a cellular process visible.)
Regarding `Cc1cccc(NC(=O)C2COc3ccccc3O2)c1` (configuration not stated), the inhibition was -23%.

For `Cc1ccc(C)c(S(=O)(=O)N=Nc2c(O)[nH]c3ccccc23)c1`, the inhibition was -24.6%.

As for `Cc1ccc(C(=O)Nc2cccc(C(F)(F)F)c2)cc1Nc1ccccn1`, the inhibition was -7.5%.

`CC(Cc1ccccc1)C(=O)NCc1ccncc1` (configuration not stated): the inhibition was -26.7%.

Take `Cc1ccc2c(c1)cc(CN(Cc1cccnc1)C(=O)c1ccccc1)c1nnnn12`: the inhibition is -33.2%.

Consider `CCc1cc(=O)oc2cc(OC(C)=O)cc(OC(C)=O)c12`, for which the inhibition was 41.8% (active).

Regarding `NC(=O)CSc1nc(-c2ccccc2)nc2ccccc12`, the inhibition was -12.4%.

Consider `N[C@@H](Cc1cc(I)c(Oc2ccc(O)c(I)c2)c(I)c1)C(=O)O`, for which the inhibition is 14.2%.

Consider `O=C(CCN1C(=O)C2CC=C(Cl)CC2C1=O)NC1CCCCC1` (configuration not stated), for which the inhibition was -1.2%.

With `CCN(CC)CCCNC(=O)C1c2ccccc2C(=O)N(C)C1c1ccc(OC)cc1` (configuration not stated), the inhibition was 99.8% (active).

On to `Cc1csc(NC(=O)CSc2nc(C(C)C)nc3ccccc23)n1`, for which the inhibition was 12.9%.

In the case of `CCOC(=O)Cc1nnc(NC(=O)CSc2nnc3c(n2)[nH]c2ccccc23)s1`, the inhibition was 19%.

With `CC(C)(C)c1ccc(OCCNC(=S)NC(=O)c2cccnc2)cc1`, the inhibition was -17.1%.

Consider `COc1cccc2c1OC1(C)CC2NC(=O)N1c1cccc(C(=O)N2CCN(c3ccccn3)CC2)c1` (configuration not stated), for which the inhibition is -17.8%.

In the case of `Oc1c(Br)cc(Br)cc1CNn1cnnc1`, the inhibition is 5.1%.

Regarding `CCOc1ccc(/C=C2\SC(=S)NC2=O)cc1OC`, the inhibition is -40.1%.

Turning to `CCOP(=O)(OCC)C1NC(=O)N(c2ccccc2)C1=O` (configuration not stated), the inhibition was -1.7%.

For the compound `COc1ccc([N+](=O)[O-])cc1NC(=O)CSc1ccc2ccccc2c1`, the inhibition was 41.3%.

For the compound `CC(=O)c1c(C)nn(CC(O)COc2ccc3ccccc3c2)c1C` (configuration not stated), the inhibition was -16.4%.

For `O=S1(=O)C=C(SCc2cccc(Cl)c2)Nc2ccccc21`, the inhibition was 21.1%.

As to `O=C(C1=C(c2ccccc2)C(=O)c2ccccc2C1=O)c1ccccc1`, the inhibition is 1.2%.

For `O=C1c2ccccc2NC(c2ccccc2F)N1NS(=O)(=O)c1ccccc1` (configuration not stated), the inhibition is -13%.

Regarding `O=C(CSCc1cnn(-c2ccccc2)c1-n1cccc1)NCc1cccnc1`, the inhibition was 60.7% (active).

`Cc1ccsc1/C=N/NC(=O)c1cc(-c2ccncc2)nc2ccccc12`: the inhibition was 69.5% (active).

`COc1ccc(C(=O)NCCNc2ccccc2[N+](=O)[O-])cc1`: the inhibition is -34%.

For `CC(Sc1cccc[n+]1[O-])C(=O)Nc1ccc([N+](=O)[O-])cc1Cl` (configuration not stated), the inhibition is -22.4%.

For the compound `CC1(C)CC(=O)c2cc(N=C/C(C(=O)c3ccccc3)=C(\O)c3ccccc3)c(=O)oc2C1`, the inhibition is -21.7%.
